This passage reports inhibition results from PubChem BioAssay AID1376 (SRMLSC, 2008).

Screen size: about 220,000 compounds; about 530 (0.24%) were called active. No stated cut-off is given here; in the data, active means inhibition above about 13%; inconclusive means no clear call, values can overlap the other calls; inactive means below that. The entries come from a sample that favours actives as a whole. Potency and affinity values are given separately.

Bifunctional protein GlmU (Mycobacterium tuberculosis (strain ATCC 25618 / H37Rv)), sequence (P9WMN3 whole entry, looked up): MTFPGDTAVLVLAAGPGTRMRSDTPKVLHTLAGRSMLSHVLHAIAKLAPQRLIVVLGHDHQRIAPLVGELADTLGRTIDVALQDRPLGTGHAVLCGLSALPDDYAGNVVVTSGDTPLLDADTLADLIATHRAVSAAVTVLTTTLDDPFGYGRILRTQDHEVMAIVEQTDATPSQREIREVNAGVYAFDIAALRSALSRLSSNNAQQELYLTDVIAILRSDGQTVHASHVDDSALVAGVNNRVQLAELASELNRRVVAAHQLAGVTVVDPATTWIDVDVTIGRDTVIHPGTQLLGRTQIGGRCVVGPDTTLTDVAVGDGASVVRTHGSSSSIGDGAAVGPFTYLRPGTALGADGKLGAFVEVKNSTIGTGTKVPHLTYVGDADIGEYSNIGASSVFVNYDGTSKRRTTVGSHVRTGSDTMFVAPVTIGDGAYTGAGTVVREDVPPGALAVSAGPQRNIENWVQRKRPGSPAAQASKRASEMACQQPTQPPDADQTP

This test concerns the target Bifunctional protein GlmU (Mycobacterium tuberculosis (strain ATCC 25618 / H37Rv)) (UniProt P9WMN3). Briefly: inhibition of mycobacterial GlmU enzyme – biochemical, glucosamine-1-phosphate acetyltransferase (AID 1376).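 Further: 0% = complete reaction with vehicle and 100% = reaction without substrate.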 To be noted: M. tuberculosis GlmU acetyltransferase enzyme assay; hits give high values;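 tested at 30 µM in the primary screen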.
What is called inhibition is the relative decrease from the control value, in per cent. Regarding `O=C(O)CCCN1C(=O)/C(=C/C=C/c2ccco2)SC1=S`, the inhibition was 5.29% (inactive).
With `COc1ccc(NCN2C(=O)C3C4C=CC(C4)C3C2=O)cc1` (centres undefined), the inhibition is 0.26% (inactive).
Regarding `Cc1ccc(NC(=S)N/N=C2\CC3CC=CC23)c(C)c1` (centres undefined), the inhibition was 2.83% (inactive).
To `Cc1ccc(NC(=O)CN2C(=O)N/C(=C/c3cc(C)n(-c4cccc(C(=O)O)c4)c3C)C2=O)cc1` belongs 14.9% (active).
With `N/N=C1\CCCc2c1[nH]c1ccc([N+](=O)[O-])cc21`, the inhibition is 0.8% (inactive).
To `CS(=O)(=O)N1CCC(C(=O)Nc2ccc(OCc3ccccc3)cc2)CC1` belongs 0.13% (inactive).
Turning to `Cc1nn(-c2ccccc2)c(=S)c2ccccc12`, the inhibition is -0.11% (inactive).
To `NC(=O)NNC(=S)Nc1cccc2ccccc12` belongs 4.54% (inactive); to `O=C1CCC/C(=N\NC(=O)c2ccc(CSc3cccc4cccnc34)cc2)C1`, 4.6% (inactive).
As for `CCC1(C)Cc2c(C#N)c(N)n(-c3ccccc3)c(=S)c2CO1` (centres undefined), the inhibition is 6.07% (inactive).
As to `Cn1nc(C(F)(F)F)c2cc(C(=O)O)sc21`, the inhibition was 0.57% (inactive).
In the case of `Cc1cccc(-c2nc3c(c(SCC(N)=O)n2)CCCC3)c1`, the inhibition is 14.5% (active).
As to `COC(=O)CCN(C(=O)c1ccc([N+](=O)[O-])cc1)c1ccccn1`, the inhibition was 13.6% (active).
Consider `Cc1cc(C(=O)O)c(CSCc2cc(C(=O)O)oc2C)o1`, for which the inhibition is 2.24% (inactive).
For the molecule `Nc1nc(SCC(=O)NCc2ccccc2)n[nH]1`, the inhibition was 0.23% (inactive).
To `COc1ccccc1Nc1nc(N)nc(CSCCO)n1` belongs 1.91% (inactive); to `CCS(=O)(=O)N1CCC(C(=O)N2CCN(Cc3ccccc3)CC2)CC1`, -4.26% (inactive); to `CCc1nnc(NC(=O)c2cccc(S(=O)(=O)N3CC(c4ccccc4)CC3=O)c2)s1` (centres undefined), 5.84% (inactive).
As to `COc1cccc(C2/C(=C(\O)c3ccc4c(c3)OCO4)C(=O)C(=O)N2CCN(C)C)c1OC` (centres undefined), the inhibition was 1.43% (inactive).
Under `CN1CCc2nc(SCc3cccc(Br)c3)c(C#N)cc2C1` stands 13% (active); under `CCCN1C(=O)c2cc(C(=O)Nc3ccccc3OC)ccc2C1Nc1ccccc1OC` (centres undefined), -4.43% (inactive).
To `COC(=O)c1ccc(OCCOc2ccc(C(=O)OC)cc2)cc1` belongs -4.5% (inactive).
For `COc1cc(/C=C2/C(=N)N3C(c4ccccc4)=CSC3=NC2=O)ccc1OCC(=O)O`, the inhibition is 14.6% (active).
`Clc1ccc(-c2nnc(-c3ccco3)nc2N2CCCCC2)cc1`: the inhibition was -2.38% (inactive).
In the case of `O=C(O)C1Nc2c(O)cc(Cl)c([N+](=O)[O-])c2C2C=CCC12` (centres undefined), the inhibition is 65% (active).
Turning to `COc1ccc(C(=O)Cn2c(=N)n(C)c3ccccc32)cc1`, the inhibition was -4.4% (inactive).
For the molecule `C/C(=N\OCc1ccccc1C#N)c1cc2ccccc2o1`, the inhibition was -1.63% (inactive).
For the molecule `C=CCOc1ccc(C2C(C(=O)c3ccco3)=C(O)C(=O)N2c2nnc(C)s2)cc1` (centres undefined), the inhibition was -3.01% (inactive).
Consider `Cc1nnsc1C(=O)Nc1ccc(Cl)cc1`, for which the inhibition was 5.53% (inactive).
Under `Clc1cccc(/C=N/Nc2nc(Cl)nc3ccccc23)c1` stands -3.16% (inactive).
As for `Cc1ccc(-n2ncc(C(=O)NCc3ccc4c(c3)OCO4)c2NC(=O)c2ccco2)cc1C`, the inhibition was 6.03% (inactive).
Turning to `CCOc1ccc(N2C(=O)C(Cl)=C(Nc3ccccc3O)C2=O)cc1`, the inhibition is 7.85% (inactive).
Turning to `COc1ccc(OC)c(NC(=O)COC(=O)c2ccc(S(=O)(=O)N3CCOCC3)cc2)c1`, the inhibition was 14.5% (active).
Under `c1ccc(CNc2ncnc3c2ncn3C2CCCCO2)cc1` (centres undefined) stands -1.2% (inactive); under `Cc1oc2cc(O)ccc2c(=O)c1-c1cnn(-c2ccccc2)c1`, 1.72% (inactive); under `Cc1onc(-c2ccccc2)c1C(=O)N1CCc2ccccc21`, -2.16% (inactive).
Turning to `CCN1C(=O)/C(=C\c2ccc([N+](=O)[O-])s2)C(=O)NC1=S`, the inhibition was 92.2% (active).
With `CCOC(=O)c1ccc(N2N=C(C)/C(=C/C=C/c3ccco3)C2=O)cc1`, the inhibition is 3.89% (inactive).
For the molecule `FC(F)Oc1ccc(NC(=S)NCCc2ccccn2)cc1`, the inhibition was -3.82% (inactive).
Regarding `Cc1ccc(O)c(CCc2ccccc2)n1`, the inhibition was -3.57% (inactive).
For `O=C1/C(=C\c2ccco2)SC(=S)N1c1ccccc1`, the inhibition was 8% (inactive).
Regarding `CNc1ccc(Br)cc(C(=O)/C=C/c2cccc(OC)c2OC)c1=O`, the inhibition was 0.88% (inactive).
`CCOC(=O)c1[nH]c2ccccc2c1NC(=O)c1ccc2c(c1)OCO2`: the inhibition was -1.52% (inactive).
With `CN1CCN(c2ccc([N+](=O)[O-])c(Sc3nncn3C)c2)CC1`, the inhibition was -2.97% (inactive).
`O=C(NC1(C(F)(F)F)NC(=O)N(c2ccc(F)cc2)C1=O)c1cccs1` (centres undefined): the inhibition was -0.58% (inactive).
Consider `Cc1cc(C(=O)CS(=O)(=O)c2ccccc2)cc(C)c1OC(=O)N(C)C`, for which the inhibition was 0.59% (inactive).
Under `CC12CCC(C(=O)NCc3ccccc3Cl)(OC1=O)C2(C)C` (centres undefined) stands 0.28% (inactive); under `O=C(Cc1ccccc1[N+](=O)[O-])Nc1ccc2c(c1)OCO2`, 0.87% (inactive).
On to `Cc1nc2cc(NC(=O)NCc3ccc4c(c3)OCO4)ccc2o1`, for which the inhibition is 0.01% (inactive).
Consider `O=C(Nc1ccc(-c2nc3ccccc3[nH]2)cc1)c1ccc(N2C(=O)CCC2=O)cc1`, for which the inhibition was -0.75% (inactive).
As for `O=C(COC(=O)C12CC3CC(CC(C3)C1)C2)NCCc1ccccc1`, the inhibition was 5.26% (inactive).
Under `O=C(CCCOc1ccc(Cl)cc1Cl)NCc1ccncc1` stands 2.06% (inactive); under `O=C(O)CNC(=O)C(Cc1ccccc1)NC(=O)OCc1ccccc1` (centres undefined), 2.74% (inactive).
To `CCc1nc(N2CCN(S(C)(=O)=O)CC2)c2c3c(sc2n1)CCCC3` belongs -2.08% (inactive).
To `O=C1N=c2ccccc2=C1c1sc(=S)n(NC(=O)c2cccc(O)c2)c1O` belongs -0.24% (inactive); to `CCn1c(SCC(=O)N2CCc3ccccc32)nc2c(c1=O)SC(C)C2` (centres undefined), 2.91% (inactive).
For the molecule `Cc1cc(C(=O)CSc2n[nH]c(N)n2)c(C)n1-c1ccccc1`, the inhibition is 1.04% (inactive).
To `CN(Cc1ccco1)C(=O)c1c[nH]c2ccc(S(=O)(=O)Nc3ccc4c(c3)OCCO4)cc2c1=O` belongs 3.32% (inactive); to `COC(=O)N/N=C(\C)c1ccc(OC(F)F)cc1OC(F)F`, 6.36% (inactive); to `CCOC(=O)C1CCCN(CC(=O)Nc2c(F)c(F)c(F)c(F)c2F)C1` (centres undefined), 0.78% (inactive).
In the case of `Cc1ccc(CN2C(=O)N/C(=C/c3ccc(-c4ccc(C(=O)O)cc4)o3)C2=O)cc1`, the inhibition is 4.7% (inactive).
As to `CCCSc1nc2c(c(=O)[nH]c(=O)n2C)n1CC(O)COc1ccccc1` (centres undefined), the inhibition is 14.1% (active).
As for `Cc1ccc(C(=O)C(OC(=O)CCC(=O)Nc2cccc(C)c2)c2ccccc2)cc1` (centres undefined), the inhibition is 14.9% (active).
Regarding `Cc1cccc(C)c1NC(=S)N/N=C1\CC2CC=CC12` (centres undefined), the inhibition was 14.2% (active).
Regarding `O=C(O)Cn1cc(/C=N/NC(=O)c2cc3cc(Br)ccc3o2)c2ccccc21`, the inhibition was -0.33% (inactive).
In the case of `Cc1ccccc1-c1cc(=O)c2c(O)cccc2o1`, the inhibition is -2.72% (inactive).
For `COc1ccc(/C=C2\CCc3c2nc2ccccc2c3C(=O)O)cc1OC`, the inhibition is -1.01% (inactive).
Under `CNc1c([N+](=O)[O-])cnn1-c1ccc(C)cc1` stands 5.02% (inactive).
Turning to `C/C(C/C(C)=C1/SC(=S)NC1=O)=C1\SC(=S)NC1=O`, the inhibition is 49% (active).
In the case of `COc1ccc(C)cc1S(=O)(=O)Nc1ccc2c(c1)OCO2`, the inhibition was 3.25% (inactive).
Regarding `O=C(Nc1c(F)c(F)c(F)c(F)c1F)C1CCCCC1`, the inhibition is -1.91% (inactive).
To `O=C(NCc1cccs1)c1cc2c(s1)CCCC2` belongs 0.13% (inactive).
Turning to `Cc1ccsc1/C=N/NC(=S)NCc1ccccc1`, the inhibition is 0.62% (inactive).
For the molecule `CCC1=NN(C(=O)c2ccc(Br)cc2)C(O)(c2ccccc2)C1` (centres undefined), the inhibition is 1.41% (inactive).
Consider `CCCN(Cc1cc2ccccc2[nH]c1=O)C(=O)c1cccc([N+](=O)[O-])c1`, for which the inhibition was -2.01% (inactive).
To `CC1=CC(=Nc2c(C)n(C)n(-c3ccccc3)c2=O)C=C(C)C1=O` belongs -6.33% (inactive).
To `CN/N=C(\Cc1nc2ccccc2[nH]1)c1ccc([N+](=O)[O-])cc1` belongs 2.32% (inactive); to `COc1ccccc1OCC(O)Cn1c(Br)nc2c1c(=O)[nH]c(=O)n2C` (centres undefined), 13.5% (active); to `C#CCn1c(-c2ccccc2)ccc(C#N)c1=O`, 1.35% (inactive).
Under `Cc1cc(/C=c2/sc3nc4ccccc4n3c2=O)c(C)n1-c1ccccn1` stands 6.87% (inactive); under `CC1CN(/C(=N\S(=O)(=O)c2ccccc2)c2ccccc2)CC(C)O1` (centres undefined), -2.86% (inactive).
`CCC(=O)OCCNc1cc(Sc2nc3ccccc3[nH]2)c2nonc2c1[N+](=O)[O-]`: the inhibition was 10.6% (inactive).
For `COc1cc2nc(C3CCC3)n(NC(=O)C3CCC(OC)CC3)c(=O)c2cc1OC` (centres undefined), the inhibition was 0.09% (inactive).
Under `O=C(/C=C/c1ccco1)Oc1cccc2cccnc12` stands 14.7% (active); under `COc1ccc(Nc2ccccc2C(=O)O)cc1`, -1.06% (inactive); under `CNc1cc(Cl)c2nonc2c1[N+](=O)[O-]`, 11.9% (inactive).
Regarding `Cc1ccccc1-n1c(C)cc(/C=C2/C(=N)N3C(c4ccccc4)=CSC3=NC2=O)c1C`, the inhibition is -1.94% (inactive).
For the molecule `CC(=O)NC1(C(F)(F)F)C(=O)Nc2c1c(=O)[nH]c(=O)n2CCc1ccccc1` (centres undefined), the inhibition was 1.88% (inactive).
For `CC(=O)Nc1ccc(Nc2nc(C)c([N+](=O)[O-])c(Nc3ccccc3)n2)cc1`, the inhibition is 5.98% (inactive).
Consider `O=CC(Cl)P(=O)(N1CCOCC1)N1CCOCC1` (centres undefined), for which the inhibition is 5.15% (inactive).
In the case of `C/C(=N\N1CCN(C)CC1)c1ccc(Cl)c(Cl)c1`, the inhibition was -1.93% (inactive).
Consider `COc1cccc(OC)c1C(=O)NC(=S)NNC(=O)[C@H]1C[C@@H]1c1ccccc1`, for which the inhibition was 3.93% (inactive).
For the molecule `Cn1c(SCC(=O)N2CCOCC2)nnc1-c1ccc2ncccc2c1`, the inhibition is 13.7% (active).
For the molecule `CCCOc1ccc(C2NC(=O)NC2=O)cc1` (centres undefined), the inhibition is 1.13% (inactive).
As to `CCOC(=O)C(NC(C)=O)(OCc1ccccc1)C(F)(F)F` (centres undefined), the inhibition was 1.91% (inactive).
`C/C(=N/NS(=O)(=O)c1ccc(C)cc1)[C@H]1C[C@@H]1c1ccccc1`: the inhibition was 1.42% (inactive).
Take `Cc1c(C(=O)O)cccc1-n1c(C)cc(/C=N/Nc2ccc([N+](=O)[O-])cn2)c1C`: the inhibition was 3.53% (inactive).
In the case of `COc1ccc(/C=C/C(=O)Nc2nnc(C(C)C)s2)cc1OC`, the inhibition was 4.06% (inactive).
Consider `Cc1ccc2cc(CN(CCCN3CCOCC3)C(c3nnnn3Cc3ccco3)C(C)C)c(=O)[nH]c2c1C` (centres undefined), for which the inhibition was -1.48% (inactive).
For `O=C(c1ccccc1F)N1CCCC(C(=O)N2CCN(c3ccccc3)CC2)C1` (centres undefined), the inhibition is 4.78% (inactive).
Consider `CCC(=O)Nc1ccc(Oc2ccc3c(c2)C(=O)N(c2ccc(O)cc2)C3=O)cc1`, for which the inhibition was 2.87% (inactive).
As to `COc1cccc(NS(=O)(=O)c2ccc3c(c2)C2C=CCC2C(c2ccc(C(=O)O)cc2)N3)c1` (centres undefined), the inhibition is 13.1% (active).
`O=C(N1CCN(Cc2ccc3c(c2)OCO3)CC1)C12CC3CC(CC(C3)C1)C2`: the inhibition is 3.26% (inactive).
Consider `COc1cc(C=C2C(=O)c3ccccc3C2=O)ccc1O`, for which the inhibition is 10.6% (inactive).
